# From PubChem BioAssay
# For some of these results: Potency and affinity values are given separately. The source made the active and inactive calls.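 The calls were made as follows, unless noted: active = calcium signal cut by more than 3 SD below the full-agonist control yet still positive, in both repeats and the earlier primary screen; inactive = the rest.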
# What was measured:
# [1] = test system: TRPC4 beta (transient receptor potential cation channel C4), mouse; experiment: activators of mouse TRPC4 channel, confirmation, cell-based, Fluo4 calcium, HEK293 TRPC4beta/mu-opioid, duplicates, 10 µM (AID 2426;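 active = fluorescence ratio normalized to control raised more than 50% in primary screen plus both repeat runs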); conditions: Fluo4 calcium fluorescence, at 10 µM; active compounds read high
# [2] = test system: transient receptor potential cation channel C4 beta (TRPC4), mouse; experiment: activators of mouse TRPC4 channel, confirmation, cell-based, second round, Fluo4, HEK293 TRPC4beta/mu-opioid, 1 µM (AID 2461;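 active = primary screen active and over 50% activation in each of two duplicate runs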); conditions: Fluo4 calcium fluorescence, at 1 µM; active compounds read high
# [3] = test system: TRPC4 (transient receptor potential cation channel C4 beta), mouse; experiment: positive allosteric modulators of mouse TRPC4, confirmation, cell-based, second round, Fluo-4, HEK293 TRPC4beta/mu-opioid, 1 µM (AID 2554;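 active = primary screen hit whose fluorescence ratio, in both repeats, exceeds the weak agonist control mean by 3 SD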); conditions: DAMGO EC20, Fluo-4 calcium flux, at 1 µM; active compounds read high
# [4] = test system: TRPC4 beta (transient receptor potential cation channel C4), mouse; experiment: positive allosteric modulators of mouse TRPC4, confirmation, cell-based, Fluo-4, HEK293 TRPC4beta/mu-opioid (AID 2555;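 active = primary screen hit whose calcium fluorescence ratio, in both repeats, exceeds the weak agonist control mean by 3 SD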); conditions: DAMGO EC20, Fluo-4 calcium flux, at 10 µM; active compounds read high
# [5] = biological target: Short transient receptor potential channel 4 (Mus musculus) (UniProt Q9QUQ5); experiment: inhibitors of mouse TRPC4 channel, confirmation, cell-based, Fluo4, HEK293 TRPC4beta/mu-opioid (AID 2636); conditions: DAMGO, Fluo4 calcium flux, at 10 µM; active compounds read high
# Sequence of Short transient receptor potential channel 4 (Mus musculus) (Q9QUQ5 whole entry, looked up): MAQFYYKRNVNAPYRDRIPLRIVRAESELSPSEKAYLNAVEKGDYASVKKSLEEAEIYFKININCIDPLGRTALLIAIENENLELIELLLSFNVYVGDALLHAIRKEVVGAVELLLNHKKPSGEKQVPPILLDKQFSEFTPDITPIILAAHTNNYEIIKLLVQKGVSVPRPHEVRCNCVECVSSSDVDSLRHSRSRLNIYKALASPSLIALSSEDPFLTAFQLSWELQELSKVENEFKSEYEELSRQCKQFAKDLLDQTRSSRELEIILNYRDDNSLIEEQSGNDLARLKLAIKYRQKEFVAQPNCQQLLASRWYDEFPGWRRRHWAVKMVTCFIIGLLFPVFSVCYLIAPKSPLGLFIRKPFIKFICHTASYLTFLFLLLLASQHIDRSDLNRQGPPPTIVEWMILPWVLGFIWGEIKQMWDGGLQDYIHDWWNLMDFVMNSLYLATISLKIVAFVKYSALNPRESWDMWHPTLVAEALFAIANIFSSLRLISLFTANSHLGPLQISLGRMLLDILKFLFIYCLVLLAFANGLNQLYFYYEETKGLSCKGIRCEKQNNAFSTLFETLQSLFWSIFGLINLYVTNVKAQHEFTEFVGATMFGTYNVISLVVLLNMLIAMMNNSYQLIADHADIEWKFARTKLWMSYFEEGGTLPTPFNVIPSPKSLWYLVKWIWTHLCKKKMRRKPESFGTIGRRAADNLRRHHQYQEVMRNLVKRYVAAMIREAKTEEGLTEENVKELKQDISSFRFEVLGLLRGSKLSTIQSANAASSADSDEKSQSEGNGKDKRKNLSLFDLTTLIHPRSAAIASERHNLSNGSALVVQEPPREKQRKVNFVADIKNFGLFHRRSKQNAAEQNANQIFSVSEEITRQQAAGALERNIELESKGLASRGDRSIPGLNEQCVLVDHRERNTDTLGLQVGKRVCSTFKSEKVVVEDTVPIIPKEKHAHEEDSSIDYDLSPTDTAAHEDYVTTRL
# [6] = biological target: Short transient receptor potential channel 4 (Mus musculus) (UniProt Q9QUQ5); experiment: inhibitors of mouse TRPC4 channel, confirmation, cell-based, second round, Fluo4, HEK293 TRPC4beta/mu-opioid, 1 µM (AID 2637;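 active = calcium signal ratio cut to more than 3 SD under the fully stimulated control mean yet still positive, in both repeats and the primary screen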;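 as to inhibition: percent of integrated ratio relative to wells lacking test compound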); conditions: Fluo4 calcium flux, DAMGO, at 1 µM; active compounds read high
# [7] = biological target: Short transient receptor potential channel 4 (Mus musculus) (UniProt Q9QUQ5); experiment: mouse TRPC4 channel activators, dose response, cell-based, HEK293 TRPC4/mu-opioid, Fluo-4 calcium (AID 434937;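 active = primary screen activator hit with a dose response curve and TRPC4 channel activation at any tested dose; inactive = no activation, no dose response, or not a primary hit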)
# [8] = biological target: Short transient receptor potential channel 4 (Mus musculus) (UniProt Q9QUQ5); experiment: TRPC4 positive allosteric modulators, dose response, cell-based, HEK293 TRPC4/mu-opioid, Fluo-4 calcium, EC20 DAMGO (AID 434941;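 active = earlier screen potentiator hit that boosts the TRPC4 ion channel at some dose, with a dose response; inactive = no potentiation, no dose response, or not a prior hit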;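 also: calcium entry triggered by an EC20 dose of DAMGO at the co-expressed mu-opioid receptor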)
# [9] = biological target: Short transient receptor potential channel 4 (Mus musculus) (UniProt Q9QUQ5); experiment: mouse TRPC4 channel inhibitors, dose response, cell-based, HEK293 TRPC4/mu-opioid, Fluo-4 calcium (AID 434942;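 active = primary screen inhibitor hit that blocks the TRPC4 channel at some tested dose, yielding a dose curve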)
# [10] = biological target: Short transient receptor potential channel 6 (Mus musculus) (UniProt Q61143); experiment: inhibition of mouse TRPC6 channel, confirmation, selectivity assay for TRPC4 inhibitor project, cell-based, HEK293, membrane potential dye, duplicate (AID 434948;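 active = active in primary screen and both duplicates, each dropping signal beyond three positive-control SD with fluorescence still positive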); conditions: HEK293 TRPC6, membrane potential dye fluorescence, at 10 µM, stimulated with maximal-effect acetylcholine; active compounds read high
# Sequence of Short transient receptor potential channel 6 (Mus musculus) (Q61143 whole entry, looked up): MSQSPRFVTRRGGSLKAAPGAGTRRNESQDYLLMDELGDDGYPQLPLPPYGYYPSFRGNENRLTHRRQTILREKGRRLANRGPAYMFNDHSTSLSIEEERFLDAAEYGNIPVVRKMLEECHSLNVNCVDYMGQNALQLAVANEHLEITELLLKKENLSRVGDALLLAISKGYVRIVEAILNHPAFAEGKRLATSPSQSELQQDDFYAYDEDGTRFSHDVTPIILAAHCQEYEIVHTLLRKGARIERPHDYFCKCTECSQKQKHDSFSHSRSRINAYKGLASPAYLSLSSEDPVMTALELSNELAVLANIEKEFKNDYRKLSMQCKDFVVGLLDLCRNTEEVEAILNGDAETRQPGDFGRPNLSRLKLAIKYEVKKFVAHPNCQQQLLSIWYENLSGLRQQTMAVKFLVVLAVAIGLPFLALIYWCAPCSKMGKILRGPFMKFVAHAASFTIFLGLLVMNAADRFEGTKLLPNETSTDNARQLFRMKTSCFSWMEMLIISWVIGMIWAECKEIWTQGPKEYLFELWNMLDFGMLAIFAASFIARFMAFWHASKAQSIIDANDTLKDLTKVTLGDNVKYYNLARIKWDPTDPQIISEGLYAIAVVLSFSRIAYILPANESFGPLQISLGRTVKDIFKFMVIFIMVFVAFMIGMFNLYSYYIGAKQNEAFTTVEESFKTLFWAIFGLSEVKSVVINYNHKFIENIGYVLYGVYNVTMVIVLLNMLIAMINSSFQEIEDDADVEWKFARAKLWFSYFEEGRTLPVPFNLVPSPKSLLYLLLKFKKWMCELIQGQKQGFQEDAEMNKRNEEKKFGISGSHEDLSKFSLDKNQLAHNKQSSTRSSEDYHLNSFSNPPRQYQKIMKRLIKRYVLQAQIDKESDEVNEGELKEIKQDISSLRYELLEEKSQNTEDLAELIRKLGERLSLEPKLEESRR
# [11] = biological target: Short transient receptor potential channel 6 (Mus musculus) (UniProt Q61143); experiment: activation of mouse TRPC6 channel, confirmation, selectivity assay for TRPC4 activator project, cell-based, HEK293, membrane potential dye, duplicate (AID 434950;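 active = membrane potential signal rise above negative control mean plus 3 SD in both duplicates, also active in the earlier TRPC4 screen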); conditions: HEK293 TRPC6, membrane potential fluorescence, at 10 µM; active compounds read high
# [12] = biological target: Short transient receptor potential channel 6 (Mus musculus) (UniProt Q61143); experiment: TRPC6 potentiation by TRPC4 potentiator hits, confirmation, selectivity assay for TRPC4 potentiator project, HEK293 cells, membrane potential dye, duplicate (AID 434952;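 active = compound raising the membrane signal above positive-control mean plus 3 SD in both repeats, and a primary screen hit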); conditions: HEK293 TRPC6, membrane potential dye fluorescence, at 10 µM, maximal acetylcholine added after compound; active compounds read high
# [13] = biological target: Short transient receptor potential channel 4 (Mus musculus) (UniProt Q9QUQ5); experiment: calcium flux activators in TRPC4/5HT1a cells, counter-screen for TRPC4 activator project, cell-based, second counter screen, HEK293 TRPC4/5HT1a, Fluo-4 (AID 434977;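 active = calcium signal rise above buffer-control mean plus 5 SD in both duplicates, and also a hit in the primary screen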); conditions: Fluo-4 calcium flux, at 10 µM; active compounds read high
# [14] = calcium flux inhibitors in TRPC4/5HT1a cells, confirmation, counter-screen for TRPC4 inhibitor project, cell-based, second counter screen, HEK293 TRPC4/5HT1a, Fluo-4 (AID 434978;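 active = primary screen active whose calcium signal fell more than 3 SD beyond the full-serotonin control mean in both duplicate plates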;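 as to outcome: serotonin given first at submaximal then at maximal dose after compound preincubation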); conditions: Fluo-4 calcium flux, at 10 µM, serotonin added to trigger calcium flux; active compounds read high
# [15] = test system: TRPC4 (mouse), co-expressed with 5HT1a in HEK293; experiment: calcium flux potentiators in TRPC4/5HT1a cells, confirmation, counter-screen for TRPC4 potentiator project, cell-based, second counter screen, HEK293 TRPC4/5HT1a, Fluo-4 (AID 434979;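 active = signal rise over 3 SD above mean of control wells given weak agonist, in both repeats and first screen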); conditions: Fluo-4 calcium flux, at 10 µM, serotonin added at its EC20 dose; active compounds read high
# [16] = calcium flux activation in mu-opioid HEK293 cells, confirmation, counter-screen for TRPC4 activator project, cell-based, HEK293 mu-opioid receptor line (AID 449723;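 active = hit in primary screen, with calcium signal over 5 SD above buffer well mean in both duplicates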;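 also: counter screen cells carry the mu-opioid receptor alone and lack TRPC4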); conditions: Fluo-4 calcium fluorescence, at 10 µM; active compounds read high
# [17] = calcium flux enhancement in mu-opioid HEK293 cells, confirmation, counter-screen for TRPC4 allosteric potentiator project, cell-based, HEK293 mu-opioid receptor line (AID 449724;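 active = calcium signal rise more than 3 SD above the low-dose agonist control mean, in both duplicate plates and the primary screen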); conditions: Fluo-4 calcium flux, at 10 µM, compound added before EC20 DAMGO stimulus; active compounds read high
compound,measurement,setting,value
COc1cccc(C(=O)Oc2ccc(/C=N/Nc3ccc(C(=O)O)cc3)cc2OC)c1,outcome,[1],inactive
same,outcome,[2],inactive
same,outcome,[3],inactive
same,outcome,[4],inactive
same,outcome,[5],inactive
same,outcome,[6],inactive
same,outcome,[7],inactive
same,outcome,[8],inactive
same,outcome,[9],inactive
same,outcome,[10],inactive
same,outcome,[11],inactive
same,outcome,[12],inactive
same,outcome,[13],inactive
same,outcome,[14],inactive
same,outcome,[15],inactive
same,outcome,[16],inactive
same,outcome,[17],inactive
Cc1ccc(/C=C/C(=O)NC2CCCCCCC2)o1,outcome,[1],inactive
same,outcome,[2],inactive
same,outcome,[3],inactive
same,potentiation,[4],16% (active)
same,outcome,[5],inactive
same,outcome,[6],inactive
same,outcome,[7],inactive
same,outcome,[8],inactive
same,outcome,[9],inactive
same,outcome,[10],inactive
same,outcome,[11],inactive
same,outcome,[12],inactive
same,outcome,[13],inactive
same,outcome,[14],inactive
same,potentiation,[15],19.1% (active)
same,outcome,[16],inactive
same,outcome,[17],inactive
CCOC(=O)C1(Cc2cccc(OC)c2)CCN(Cc2cccc(O)c2)CC1,outcome,[1],inactive
same,outcome,[2],inactive
same,outcome,[3],inactive
same,outcome,[4],inactive
same,inhibition,[5],84% (active)
same,inhibition,[6],43% (active)
same,outcome,[7],inactive
same,outcome,[8],inactive
same,outcome,[10],inactive
same,outcome,[11],inactive
same,outcome,[12],inactive
same,outcome,[13],inactive
same,outcome,[14],inactive
same,outcome,[15],inactive
same,outcome,[16],inactive
same,outcome,[17],inactive
OCCCNc1c2ccccc2nc2ccccc12,outcome,[1],inactive
same,outcome,[2],inactive
same,outcome,[3],inactive
same,outcome,[4],inactive
same,inhibition,[5],92% (active)
same,outcome,[6],inactive
same,outcome,[7],inactive
same,outcome,[8],inactive
same,inhibition,[10],39.5% (active)
same,outcome,[11],inactive
same,outcome,[12],inactive
same,outcome,[13],inactive
same,inhibition,[14],41.8% (active)
same,outcome,[15],inactive
same,outcome,[16],inactive
same,outcome,[17],inactive
OC1(c2ccc(F)cc2)CCN(Cc2ccccc2)C1 (stereo not given),outcome,[1],inactive
same,outcome,[2],inactive
same,outcome,[3],inactive
same,outcome,[4],inactive
same,inhibition,[5],98% (active)
same,inhibition,[6],55% (active)
same,outcome,[7],inactive
same,outcome,[8],inactive
same,outcome,[10],inactive
same,outcome,[11],inactive
same,outcome,[12],inactive
same,outcome,[13],inactive
same,inhibition,[14],18.4% (active)
same,outcome,[15],inactive
same,outcome,[16],inactive
same,outcome,[17],inactive
Cc1cccc(C(=O)Nc2sc(-c3ccccc3)cc2C(=O)O)c1,outcome,[1],inactive
same,outcome,[2],inactive
same,outcome,[3],inactive
same,outcome,[4],inactive
same,inhibition,[5],98% (active)
same,outcome,[6],inactive
same,outcome,[7],inactive
same,outcome,[8],inactive
same,outcome,[10],inactive
same,outcome,[11],inactive
same,outcome,[12],inactive
same,outcome,[13],inactive
same,inhibition,[14],19.4% (active)
same,outcome,[15],inactive
same,outcome,[16],inactive
same,outcome,[17],inactive
COCCn1c(SCc2ccc(F)cc2)nc2ccccc2c1=O,outcome,[1],inactive
same,outcome,[2],inactive
same,outcome,[3],inactive
same,outcome,[4],inactive
same,inhibition,[5],96% (active)
same,outcome,[6],inactive
same,outcome,[7],inactive
same,outcome,[8],inactive
same,outcome,[10],inactive
same,outcome,[11],inactive
same,outcome,[12],inactive
same,outcome,[13],inactive
same,inhibition,[14],21.6% (active)
same,outcome,[15],inactive
same,outcome,[16],inactive
same,outcome,[17],inactive
CC(C)(C)NCc1ccccc1OCc1cccs1,outcome,[1],inactive
same,outcome,[2],inactive
same,outcome,[3],inactive
same,outcome,[4],inactive
same,inhibition,[5],95% (active)
same,inhibition,[6],45% (active)
same,outcome,[7],inactive
same,outcome,[8],inactive
same,inhibition,[10],15% (active)
same,outcome,[11],inactive
same,outcome,[12],inactive
same,outcome,[13],inactive
same,inhibition,[14],17.5% (active)
same,outcome,[15],inactive
same,outcome,[16],inactive
same,outcome,[17],inactive
